PubChem BioAssay AID1445 (SRMLSC, 2008)
In all, about 220,000 compounds went through this assay and about 910 (0.41%) were called active.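 Rule for the calls: active = primary inhibition above the hit cutoff, then over 50% inhibition at one or more dose response concentrations (cut at about 23% in these data, passing the limit was not always enough); inconclusive = conflicting primary data, or primary hits not chosen for dose response; inactive = low primary inhibition, or under 50% at every dose.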 What follows is part of a selection rich in actives, with near analogues and random picks from the rest. Potency and affinity values are given separately.

Biological target: Aminopeptidase N (Plasmodium falciparum (isolate 3D7)) (UniProt O96935)
Test: P. falciparum M1AAP inhibitors, biochemical, fluorogenic H-Leu-NHMec substrate, 1536-well (AID 1445);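 note: plate controls were DMSO full reaction for no effect and no enzyme background for full effect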
Conditions: recombinant M1AAP, H-Leu-NHMec fluorogenic kinetic assay; at 30 µM, hits give high values unless noted

Chain of Aminopeptidase N (Plasmodium falciparum (isolate 3D7)) (O96935 whole entry, looked up): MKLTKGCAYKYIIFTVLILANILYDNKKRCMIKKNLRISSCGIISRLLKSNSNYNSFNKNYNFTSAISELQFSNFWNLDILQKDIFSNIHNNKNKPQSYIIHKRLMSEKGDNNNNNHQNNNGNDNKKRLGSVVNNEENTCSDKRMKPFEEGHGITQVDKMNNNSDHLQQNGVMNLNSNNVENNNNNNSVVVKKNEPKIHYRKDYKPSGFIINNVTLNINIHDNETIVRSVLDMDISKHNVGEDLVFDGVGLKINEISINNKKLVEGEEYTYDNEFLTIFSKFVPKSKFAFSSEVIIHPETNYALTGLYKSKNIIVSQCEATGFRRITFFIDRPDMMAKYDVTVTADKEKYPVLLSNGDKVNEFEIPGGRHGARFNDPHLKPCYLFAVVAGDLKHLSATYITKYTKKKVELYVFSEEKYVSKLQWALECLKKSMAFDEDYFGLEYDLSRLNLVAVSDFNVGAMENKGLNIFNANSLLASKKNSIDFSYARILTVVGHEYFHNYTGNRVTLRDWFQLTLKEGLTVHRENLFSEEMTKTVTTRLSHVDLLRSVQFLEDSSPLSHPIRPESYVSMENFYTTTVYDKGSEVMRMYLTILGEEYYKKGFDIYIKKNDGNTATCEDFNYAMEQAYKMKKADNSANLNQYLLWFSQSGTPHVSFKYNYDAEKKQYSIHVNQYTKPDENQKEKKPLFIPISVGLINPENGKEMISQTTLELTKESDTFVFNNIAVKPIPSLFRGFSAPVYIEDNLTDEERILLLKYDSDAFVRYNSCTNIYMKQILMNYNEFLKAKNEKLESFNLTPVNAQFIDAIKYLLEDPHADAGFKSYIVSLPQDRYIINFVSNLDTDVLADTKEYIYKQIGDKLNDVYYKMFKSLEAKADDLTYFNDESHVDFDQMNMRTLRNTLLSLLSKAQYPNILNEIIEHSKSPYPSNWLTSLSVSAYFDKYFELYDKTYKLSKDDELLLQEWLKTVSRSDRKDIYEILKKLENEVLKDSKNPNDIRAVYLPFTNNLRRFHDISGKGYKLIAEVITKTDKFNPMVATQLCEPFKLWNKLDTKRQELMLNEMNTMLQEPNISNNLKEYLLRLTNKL

Structure (SMILES) | inhibition
CCCCOc1ccc(CC(=O)NCC(=O)O)cc1 | 3.76% (inactive)
CC1(CC(=O)N/N=C/c2cc([N+](=O)[O-])c(O)cc2O)OCCO1 | 9.24% (inactive)
CC(C)C(=O)NCCc1nc2ccccc2n1CCCOc1ccc(Cl)cc1 | 10.4% (inactive)
C/C(Cc1ccccc1)=N/NC(=O)CCCC(=O)N/N=C(/C)Cc1ccccc1 | 1.32% (inactive)
CC(=O)N(C(C)=O)N1C(=O)/C(=C/c2ccc(Cl)cc2)SC1=S | 29.5% (inactive)
CCOc1ccccc1NC(=S)NCCCn1ccnc1 | -1.93% (inactive)
c1ccc(-c2nc(NCc3ccco3)c3oc4ccccc4c3n2)cc1 | 11.9% (inactive)
COc1c(O)cc2c(c1O)C(=O)CC(c1ccccc1)O2 (stereo not drawn) | 4.17% (inactive)
O=C1OC(/C(=C\Nc2ccc(F)cc2F)[N+](=O)[O-])c2ccccc21 (stereo not drawn) | 8.86% (inactive)
CCc1cc2c(=O)c(-c3nc4ccccc4n3C)c(C)oc2c(CN(CC)CC)c1O | 6.03% (inactive)
Oc1ccc(C2C(c3ccccc3)=NN=C(c3ccc(Cl)cc3)N2O)c(O)c1 (stereo not drawn) | 12.1% (inactive)
Nc1cc2c(cc1[N+](=O)[O-])OCO2 | 7.4% (inactive)
CCN(CC)C(=O)CSc1nc(O)c(Cc2ccccc2)c(=O)n1-c1ccc(C)cc1 | 4.4% (inactive)
Cc1ccc(-n2nnnc2SCC(=O)Nc2ccccc2-c2ccccc2)cc1C | -2.36% (inactive)
CCCCCCOc1ccc(C(CC(=O)O)C(N)=O)cc1 (stereo not drawn) | -7.78% (inactive)
O=C(Nc1nc2c(Br)cc(Br)cc2c(=O)s1)c1ccco1 | 3.61% (inactive)
Cc1cccc(Nc2nc(N)nc(CN3CCN(C)CC3)n2)c1 | 9.59% (inactive)
COC(=O)c1ccc(CSc2nc3c(c(=O)n2-c2ccccc2)SCC3)o1 | 5.07% (inactive)
Cc1cc(-c2n[nH]c(=S)n2/N=C/C=C/c2ccccc2)n[nH]1 | 16.6% (inactive)
CCN(CC)S(=O)(=O)c1cccc(-c2n[nH]c(=S)n2/N=C/c2ccc(OC)cc2)c1 | 13.1% (inactive)
Cc1cccn2c(=O)c3cc(C(=O)NCc4ccco4)c(=N)n(C(C)C)c3nc12 | 18.3% (inactive)
Cc1cccc(OCC(=O)N2CCN(C(=O)CCC3CCCC3)CC2)c1 | 22.4% (inactive)
COc1ccc(NC(=O)NCc2ccco2)c(OC)c1 | 1.06% (inactive)
CCOC(=O)c1ccc2[nH]c3c(c2c1)CCCC3O (stereo not drawn) | 0.31% (inactive)
O=C1NN(c2ccccc2)C(=O)/C1=C/c1ccc(-c2ccc(Cl)c(C(=O)O)c2)o1 | 32.2% (inactive)

Structure (SMILES) | inhibition
Cc1[nH]c2ccccc2c1CCNC(=O)CCC(=O)c1ccccc1 | 0.77% (inactive)
O=C(Cn1nnc(-c2ccc3c(c2)OCO3)n1)N1CCOCC1 | 0.39% (inactive)
COc1cc(C(N)=O)cc(Br)c1OC | 23.4% (active)
O=c1c(-c2nc3ccccc3s2)cccn1Cc1ccccc1 | 25.6% (active)
O=C(CSc1nc2ccccc2n1CC(=O)N1CCOCC1)N1CCCC1 | 1.43% (inactive)
Cc1ccc(Cl)cc1N1CCN(C(CC(C)C)c2nnnn2CC2CCCO2)CC1 (stereo not drawn) | -6.33% (inactive)
Cc1nc(/C(=N/O)C(N)=O)cs1 | 3.08% (inactive)
NC1=Nc2cccc3cccc1c23 | 3.4% (inactive)
COc1ccc(/C=N/NC(=O)CC(=O)N/N=C/c2ccc(OC)cc2)cc1 | 5.03% (inactive)
COc1ccc(/C=C2\N=C(SC)SC2=O)cc1OC | -0.19% (inactive)
COc1ccccc1C(=O)NN1C(=O)/C(=C/c2cccn2C)SC1=S | 15.2% (inactive)
COc1ccccc1N(C)S(=O)(=O)c1ccc(C(=O)OCC(=O)Nc2cc(C)on2)cc1 | -7.23% (inactive)
COC(=O)COc1ccc(=O)n(-c2ccccc2)n1 | 2.11% (inactive)
COc1ccc(-n2ncc(N(C)n3cccc3)c(Cl)c2=O)cc1 | 4.45% (inactive)
CC(=O)Cc1nsc(NC(=O)c2ccco2)n1 | 0.74% (inactive)
O=C1c2oc3ccccc3c(=O)c2C(c2cccc(O)c2)N1CCCN1CCOCC1 (stereo not drawn) | 26.8% (active)
Nc1nonc1C(=O)N/N=C/c1ccncc1 | 9.52% (inactive)
C=CCOc1ccc(C(=O)N(Cc2ccc(N(C)C)cc2)C2CCS(=O)(=O)C2)cc1 (stereo not drawn) | 13% (inactive)
O=C(NC1CCCCC1)C(c1ccncc1)N(C(=O)Cn1nnc(-c2cccs2)n1)C1CCCC1 (stereo not drawn) | 0.4% (inactive)
CN(C)CCCNC(=O)c1ccc(Cl)c(S(=O)(=O)N(C)c2ccccc2)c1 | 7.27% (inactive)
Cc1c(O)c(CN2CCCCC2)cc2c1oc(=O)c1ccccc12 | 1.46% (inactive)
Cc1ccc(N2/C(=N/c3nc(C)cc(C)n3)NC(=O)CC2C(=O)O)cc1 (stereo not drawn) | -5.89% (inactive)
CCOP(=O)(OCC)/C(C#N)=C/c1cc(OC)ccc1OC | 1.01% (inactive)
O=C1Nc2ccc(Cl)cc2C12Nc1ccccc1-c1nnc(SCc3ccccc3F)nc1O2 (stereo not drawn) | 19.9% (inactive)
Cc1sc(NC(=O)CSc2nnc(-c3ccccc3)o2)c(C#N)c1C | 25% (active)

Structure (SMILES) | inhibition
O=C(N/N=C/c1ccccn1)c1cc(-c2ccccc2)nc2ccccc12 | -10.8% (inactive)
CCc1nnc(NS(=O)(=O)c2ccc(NC(=S)NC(=O)c3ccccc3)cc2)s1 | 13.4% (inactive)
CC(C)C[C@H](NC(=O)c1nc[nH]c1C(=O)N[C@@H](CC(C)C)C(=O)OC(C)(C)C)C(=O)OC(C)(C)C | -5.44% (inactive)
Clc1ccc(-c2nc(-c3cc4cc(Cl)ccc4o3)cs2)cc1 | 2.11% (inactive)
COC(=O)[C@@H](NC(=O)NC(C)CCc1ccccc1)C(C)C (stereo partly drawn) | 23.4% (active)
Cc1onc(-c2c(Cl)cccc2Cl)c1COC(=O)c1ccc(Cl)cc1 | 0.11% (inactive)
COc1ccc(OC)c(S(=O)(=O)N2CCC(C(=O)NCc3ccccc3OC)CC2)c1 | 3.04% (inactive)
O=C(NC1CCCCC1)N1CCN(C(=O)c2ccco2)CC1 | -0.86% (inactive)
Cn1c(=O)n(CCc2ccccc2)c(=O)c2c1ncn2Cc1ccccc1 | 2.43% (inactive)
O=C(COC(=O)c1ccncc1)NCCCc1ccccc1 | 2.54% (inactive)
O=C(O)C(Cc1ccccc1)N1C(=O)/C(=C/c2cccnc2)SC1=S (stereo not drawn) | 5.04% (inactive)
O=c1c2cc(Cl)ccc2nc(-c2ccccc2)n1O | 3.06% (inactive)
Cc1occc1-c1nnc(SCC(=O)Nc2ccccc2)n1CCc1ccccc1 | 0.44% (inactive)
Cc1sc(NC(=O)CSc2nnc(-c3ccc(F)cc3)o2)c(C#N)c1C | 16% (inactive)
Cn1c(=O)[nH]c(=O)c2c1nc(N1CCCCC1)n2C/C=N/NC(=O)c1cc(Br)ccc1O | 20.9% (inactive)
CCCCCCCCC[n+]1cccc2c3ccccc3ccc21 | 18.5% (inactive)
CC(C)(C)NC(=O)Cn1c(-c2nonc2N)nc2ccccc21 | 8.2% (inactive)
O=C(NCc1ccc2c(c1)OCO2)C1CCCN1C(=O)Nc1ccccc1 (stereo not drawn) | 11.3% (inactive)
CCOc1ccc(NC(=NCc2ccc3c(c2)OCO3)SC2CC(=O)N(c3ccc(C(=O)O)cc3)C2=O)cc1 (stereo not drawn) | 1.35% (inactive)
CC1CCCCC1NC(=O)CSc1nnc(CNC(=O)c2ccccc2)n1C (stereo not drawn) | -2.54% (inactive)
COc1ccc(-c2nn(-c3ccccc3)cc2CNCCN2CCOC2=O)c(F)c1 | -5.99% (inactive)
CCCCc1cc(=O)oc2cc(OCc3nn[nH]n3)c(Cl)cc12 | 6.21% (inactive)
O=Cc1cn(CC(=O)N2CCc3ccccc32)c2ccccc12 | 2.93% (inactive)
Cc1ccc(/C=C(\CCC(=O)O)c2nc3ccccc3s2)cc1[N+](=O)[O-] | 15.5% (inactive)
C=CCn1c(SCc2nc3ccccc3c(=O)[nH]2)nc2scc(C3CC3)c2c1=O | 1.15% (inactive)

Structure (SMILES) | inhibition
Cc1ccc2nc(-c3ccc(NC(=O)CSCC(=O)O)cc3)sc2c1 | 7.29% (inactive)
Cc1nn(-c2ccccc2)c(Cl)c1/C=C1\SC(=S)N(C)C1=O | -0.16% (inactive)
CCN(CC)CC(C)(C)NS(=O)(=O)c1ccc(Cl)cc1 | -1.17% (inactive)
COc1ccc(N=C2S/C(=C\c3ccc(OC(C)C(=O)O)c(OC)c3)C(=O)N2CCc2c[nH]c3ccccc23)cc1 (stereo not drawn) | 31.6% (inactive)
CCCS(=O)(=O)N1CCN(C(=O)c2ccco2)CC1 | 12.4% (inactive)
CCOC(=O)N1CCN(S(=O)(=O)c2ccc(C(=O)Nc3sc4c(c3C#N)CCC4)cc2)CC1 | 4.62% (inactive)
O=c1c(-c2ccc3c(c2)OCCO3)coc2cc(O)cc(O)c12 | 13.2% (inactive)
CCCCc1ccc(NC(=O)COc2ccc(C(=O)Nc3ccccc3C)cc2)cc1 | -2.91% (inactive)
CCc1cc2c(-c3ccccc3)cc(=O)oc2c(CN2CCOCC2)c1O | 9.72% (inactive)
CCN(CC)c1cc(C)c2cc(NC(=O)c3ccc(Br)o3)ccc2n1 | 8.17% (inactive)
COc1ccc(Cl)cc1NC(=S)N1CCN(S(C)(=O)=O)CC1 | 5.32% (inactive)
CC1(C)NC(=O)N(CC(O)COc2cccc(F)c2)C1=O (stereo not drawn) | 7.39% (inactive)
CCCn1cc(S(=O)(=O)CC(=O)Nc2ccc(OC)cc2OC)c2ccccc21 | -0.94% (inactive)
Cc1ccccc1NC(=O)CN1C(=O)S/C(=C\c2ccc(-c3cccc(C(=O)O)c3C)o2)C1=O | -2.06% (inactive)
CC1(C)NC(=O)N(CCCCOc2ccccc2[N+](=O)[O-])C1=O | 1.49% (inactive)
CC(C)C(=O)NC(=S)Nc1ccc(S(=O)(=O)Nc2nccs2)cc1 | 2.01% (inactive)
O=C(NC1CCCC1)C(c1ccncc1)N(Cc1cccs1)C(=O)c1csnn1 (stereo not drawn) | 24.6% (active)
CC(C)(C)c1ccc(C(=O)NNC(=O)c2ccc(Cl)cc2)cc1 | 0.45% (inactive)
Nc1nnc(CC(=O)N/N=C/c2ccc([N+](=O)[O-])cc2)s1 | 9.02% (inactive)
CC(=O)Nc1sc(C)c(C)c1C(=O)Nc1ccc(C)cc1 | 10.1% (inactive)
CCCCCCCCCc1nc2sc3c(c2c(=O)n1NC(=O)c1ccccc1[N+](=O)[O-])CC(C)(C)OC3 | -2.36% (inactive)
COc1ccc(C(=O)C2CCCN(C(=O)c3cc(C(C)C)no3)C2)cc1F (stereo not drawn) | 0.4% (inactive)
Cc1ccc(CN2C(=O)N/C(=C/c3ccc(-c4ccc(C(=O)O)cc4)o3)C2=O)cc1 | 6.65% (inactive)
